Experimental data as given in PubChem BioAssay AID2314 (National Center for Advancing Translational Sciences (NCATS), 2010).
In all, about 300,000 compounds went through this assay and about 37,000 (12%) were called active. What follows is part of a selection rich in actives, with near analogues and random picks from the rest. A number with no mark means an inactive call. Rule as the data show it: active = max response mostly above about 13% (no sharp cut-off); inactive = mostly below about 14%.

Assay: Cycloheximide Counterscreen for Small Molecule Inhibitors of Shiga Toxin; also: read at 38.3 µM for the half of the compounds with a filed dose; 0% is about no effect
Details: cell reporter, cycloheximide protein synthesis inhibition counterscreen; stronger effect = higher value

Row | SMILES | max response
1 | O=C(O)c1cccc2c1C(=O)N(C1CCCC1)C2 | -2.23%
2 | CCOc1ccc(C(CC(=O)O)NC(=O)Cc2ccccc2)cc1OC (stereo unspecified) | -1.44%
3 | COc1ccc(/C=C2\SC(=O)N(CCC(=O)NCCCn3ccnc3)C2=O)cc1 | 18.8% (active)
4 | C=CCC1=C/C(=C\c2c(N)n3nc(CC(=O)N4CCOCC4)sc3nc2=O)C=C(OC)C1=O | 0.431%
5 | COc1ccc(NC(=O)[C@H](NC(=O)[C@@H]2Cc3ccccc3CN2)c2ccccc2)cc1 | -1.13%
6 | Cc1n[nH]c(=S)n1/N=C/c1ccc(Br)o1 | -1.34%
7 | CC1=C(C)C(=O)OC(C(C)C2CCC3C4CC=C5CC(OC6OC(COC7OC(CO)C(O)C(O)C7O)C(O)C(O)C6O)CC(O)C5(C)C4CCC23C)C1 (stereo unspecified) | 7.38%
8 | Cc1ccc(-n2ncc3c(Nc4cccc(C(=O)O)c4)ncnc32)cc1 | 45.3% (active)
9 | CC1=C(C)CC(C(=O)NC(C)CCc2ccccc2)C(C(=O)O)C1 (stereo unspecified) | 12.4%
10 | Cc1nn(C)c(C)c1C(C)NC(=O)c1ccc(OC2CCN(Cc3ccccn3)CC2)cc1 (stereo unspecified) | -1.08%
11 | CC(C)CNC(=S)Nc1ccc(F)cc1 | -3.91%
12 | COc1ccc(S(=O)(=O)N2CCOCC2)cc1C(=O)NC1CCCCC1 | -2.56%
13 | C/C(CC(=O)Nc1cccc(F)c1)=N\NC(=O)C(=O)NC1CCCCC1 | 12.1% (active)
14 | COc1cc(C(=O)NCc2ccncc2)cc(Br)c1OCc1ccccc1 | -7.17%
15 | CSc1nnc(CNC(=O)c2ccccc2)n1-c1ccc(F)cc1 | -2.44%
16 | CC1CCN(CC(=O)c2c[nH]c3ccccc23)CC1 | 22.4%
17 | CN(C)C(=O)c1nc2ccc(Cl)cn2c1CNCc1cccc(OC(F)(F)F)c1 | 0.689%
18 | COc1cccc(NC(=O)COc2cc(C)cc3oc(=O)cc(C)c23)c1 | -6.8%
19 | Cc1noc(NS(=O)(=O)c2ccc(NC(=O)c3oc4ccc(F)cc4c3C)cc2)c1C | -2.38%
20 | O=C(COc1ccc(Cl)cc1)NC(=S)Nc1ccccc1N1CCOCC1 | 1.2%
21 | CCOc1cccc(NC(=O)C2CCCN(S(=O)(=O)c3ccc(OC)cc3)C2)c1 (stereo unspecified) | 2.3%
22 | C#CCSc1nnc(-c2sc3ccccc3c2Cl)o1 | 46.5% (active)
23 | Cc1cc(C(=O)NCCc2ccc(Cl)cc2)c(C)o1 | 49.4% (active)
24 | CCOc1ccc(NC(=O)c2ccc(CSc3nnnn3C)cc2)cc1 | 20.2% (active)

Row | SMILES | max response
25 | Cc1cccc(Nc2nc3c(S(=O)(=O)c4ccccc4)nnn3c3ccccc23)c1C | -2.93%
26 | O=C(c1ccco1)N1CCN(C(=O)C2CC(c3ccc(F)cc3)=NO2)CC1 (stereo unspecified) | -6.02%
27 | O=C(COc1ccc(Cl)cc1)Nc1ccc2oc(=O)ccc2c1 | -3.63%
28 | COc1ccc(-c2nc3c(s2)CCc2onc(-c4ccc(OC)cc4)c2-3)cc1 | -2.4%
29 | COc1cc(Cl)c(C)cc1NC(=O)[C@@H]1CCCN1C(=O)c1cccs1 | -0.643%
30 | Cc1ccc(-n2cc3ccc([N+](=O)[O-])cc3n2)cc1 | 46.9% (active)
31 | CN(Cc1ccccc1)C(=O)C(=O)c1cn(CC(=O)N2CCCC2)c2ccccc12 | -3.43%
32 | NNC(=O)c1nnn(-c2nonc2N)c1CN1CCCC1 | -0.43%
33 | Cc1ccc(C(=O)Cn2cc([N+](=O)[O-])nc2C)cc1 | -1.83%
34 | COc1ccc(NC(=O)CN2C(=O)CSC2=O)cc1 | -1.12%
35 | CSc1ccccc1NC(=O)Cc1ccc(Br)cc1 | -3.62%
36 | c1csc(-c2nnc(COc3ncnc4sccc34)o2)c1 | -1.52%
37 | CCOC(=O)C1(CC2CCCCO2)CCN(Cc2nc(-c3cccs3)oc2C)CC1 (stereo unspecified) | -1.4%
38 | CC(C)COC(=O)n1c(=O)oc2ccc(S(=O)(=O)N3CCCCC3)cc21 | -3.35%
39 | CCOC(=O)c1ccc(NC2Nc3cc(C)nn3S2)cc1 (stereo unspecified) | 5.82%
40 | COc1ccc(NS(=O)(=O)c2cc(C(=O)Nc3ccccc3C(=O)O)ccc2C)cc1 | 1.17%
41 | CCN(CC)CCn1c(/N=C/c2cc(Br)ccc2O)nc2ccccc21 | 8.52%
42 | COc1ccc(/C(O)=C2/C(=O)C(=O)N(CCCN(C)C)C2c2ccccc2)cc1OC (stereo unspecified) | 5.45%
43 | CS(=O)(=O)c1ccc(-c2nnn(CC(=O)Nc3ccc4c(c3)OCCO4)n2)cc1 | 15.4% (active)
44 | Cc1ccnc(N2C(=O)c3ccc([N+](=O)[O-])cc3C2=O)c1 | -0.576%
45 | CC(=O)NCC(=O)NC1CCCc2c1cnn2-c1ccccc1F (stereo unspecified) | 5.35%
46 | O=C(O)c1ccc2c(=O)n3c(nc2c1)/C(=C/c1ccc(OC(F)F)cc1OC(F)F)CC3 | 1.3%
47 | COc1ccccc1CCNS(=O)(=O)c1cn(C)nc1C | 1.23%
48 | CC1(C)CC(=O)C2=C(C1)Nc1cc(C(=O)c3ccccc3)ccc1NC2c1ccccn1 (stereo unspecified) | 5.93%

Row | SMILES | max response
49 | Cc1cc(=O)oc2c3c(cc(OCC(=O)NCCC(=O)N[C@@H](C)C(=O)O)c12)OC(C)(C)CC3 | -1.18%
50 | O=c1ccc2cc(S(=O)(=O)NCCCc3ccccc3)ccc2[nH]1 | 0.781%
51 | Nc1cc(N)nc(SCc2ccc(Cl)cc2)n1 | 15.3%
52 | CC(C)CC(=O)NC(=S)Nc1cc(C(=O)O)ccc1Cl | -4.75%
53 | Cc1cc(C)nc(NNC2=CC(=O)CC(C)(C)C2)n1 | 2.37%
54 | Oc1ccc2ccccc2c1N=Nc1nccs1 | 11.4%
55 | Cn1c(-c2ccco2)nc2cc3ccccc3cc21 | 16.7% (active)
56 | CCn1ccnc1CNC(=O)CC1C(=O)NCCN1CCCc1ccccc1 (stereo unspecified) | -2.05%
57 | COc1ccccc1Nc1ncnc2c1oc1ccccc12 | 22.8% (active)
58 | COCC1CCCN(C(=O)c2ccc3oc(C(C)C)nc3c2)C1 (stereo unspecified) | 12.4%
59 | CN(C)S(=O)(=O)c1ccc(C(=O)NCCN=C2NS(=O)(=O)c3ccccc32)cc1 | -3.08%
60 | O=C(NCc1cc(F)cc(C(F)(F)F)c1)C1CCC(=O)N(C2CCCC2)C1 (stereo unspecified) | 25.3%
61 | COc1cc(OC)c(NS(=O)(=O)c2cn(C)cn2)cc1Cl | -0.545%
62 | Cc1[nH]c2ccccc2c1/C=N/NC(=O)CNC(=O)c1ccc2c(c1)OCO2 | -0.0106%
63 | O=[N+]([O-])c1ccccc1/C=C/CN1CCCC(CO)C1 (stereo unspecified) | -1.17%
64 | COc1ccc2c(c1)CCc1c(C(=O)N3CCCC3)noc1-2 | 36.2% (active)
65 | CCN(CC)CCNC(=O)CCCCCn1c(=O)[nH]c2cc(C(=O)OC)ccc2c1=O | -5.11%
66 | Cc1ccc(Cl)c(OCC(=O)NN2CCN(C)CC2)c1 | -2.49%
67 | O=C(NCc1cccnc1)C12CC3CC(CC(C3)C1)C2 | -4.42%
68 | O=c1c([N+](=O)[O-])cccn1Cc1ccc(F)cc1Cl | -5.4%
69 | CC(=O)c1ccc(N2CCN(C(=O)CCc3ccccc3)CC2)cc1 | 3.1%
70 | O=C(Nc1nnc(S(=O)(=O)N2CCCCCC2)s1)c1cccc(Br)c1 | -2.43%
71 | Cc1ccc(NC(=O)c2cc3ccccc3o2)cc1 | 43.9% (active)
72 | Cc1c(C(=O)Nc2cccc(-c3nnc4n3CCCCC4)c2)oc2ccccc12 | 13%

Row | SMILES | max response
73 | Cc1cccc(N(C(=O)c2sc(C)nc2C)C(C(=O)NCC2CCCO2)c2ccccc2)c1 (stereo unspecified) | -2.65%
74 | Cc1ccc(NC(=O)C2CCN(S(=O)(=O)c3ccc4c(c3)NC(=O)CO4)CC2)cc1C | 1.16%
75 | c1ccc(-c2cc(-c3ccccc3)[nH]n2)cc1 | 36.7% (active)
76 | FC(F)(F)c1cccc(-c2cc3ccccc3nc2N2CCCC2)c1 | 3.78%
77 | CCOc1ccc(C(=O)NCCCN2CCCC2=O)cc1 | 16.9% (active)
78 | Cc1cc(NC(=O)COC(=O)COc2ccc(Cl)cc2C)c([N+](=O)[O-])cc1C | -1.12%
79 | COc1ccc(N2CCN(C(=O)CSc3nc4cc(OC)c(OC)cc4cc3C#N)CC2)cc1 | 2.1%
80 | CCc1ccc(C(=O)COC(=O)c2ccco2)cc1 | 42.3% (active)
81 | Cc1ccc(C(=O)OC(C)CN2CCOCC2)cc1 (stereo unspecified) | 16.8%
82 | COc1ccc(/C=N/Nc2nc(-c3ccc(C)cc3)c(C#N)c(=O)[nH]2)cc1 | -2.53%
83 | O=C(C(=O)N1CCc2ccccc2C1)c1c[nH]c2ccccc12 | 10.7%
84 | O=C(CSC(=S)N1CCOCC1)c1ccccc1 | 19% (active)
85 | COc1cc(NC(=S)NCc2ccco2)c(OC)cc1Cl | -2.3%
86 | O=C(CSc1nnc(-c2ccco2)n1Cc1ccccc1)NC(=O)NCc1ccco1 | 9.36%
87 | COc1cccc(N(CC(=O)NC2CCCC2)C(=O)Cn2nnc(-c3ccc(C)o3)n2)c1 | -3.92%
88 | COc1cc(/C=C(/NC(=O)c2ccccc2)C(=O)Nc2cccc(O)c2)c([N+](=O)[O-])cc1OC | -3.43%
89 | Cc1cc(C)nc(SCC(=O)c2ccc(Cl)cc2)n1 | 2.56%
90 | O=C(Nc1ccc(NC(=O)c2cccs2)cc1)c1ccc2ccccc2c1 | 21.9%
91 | COc1ccc(/C=C/C(=O)c2ccc(OC)cc2O)cc1 | 41.2% (active)
92 | COC(=O)c1ccc(Oc2nc(NC(C)C)nc(SC)n2)cc1 | 9.19% (active)
93 | COC(=O)c1ccc(C2C3=C(Nc4nnnn42)c2ccccc2OC3)cc1 (stereo unspecified) | 17.4% (active)
94 | O=C(c1ccco1)N1CCN=C1SCc1cccc(Cl)c1 | -6.49%
95 | COc1ccc(NC(=O)CCNC(=O)Cn2cnc3sc4c(c3c2=O)CCCC4)cc1OC | -3.75%
96 | Cc1cccc(N(C)C(=O)c2cc3c(=O)[nH]c4ccc(C)cc4c3s2)c1 | -2.49%
